{
  "source": "PubChem BioAssay AID720524",
  "about": "(National Center for Advancing Translational Sciences (NCATS), 2013)",
  "note": "About 1,000 (71%) of roughly 1,400 compounds were called active. About 12% were inconclusive and are not listed. The call rests on the fitted dose curve; in most records, active means well fitted inhibition curve with a large enough effect; inconclusive means small, poorly fitted or top-dose-only effect; inactive means no such curve, though single readings can be large or run the other way. The set was probably picked from earlier hits. Only a sample is shown. Potency means the concentration at half of the fitted maximal effect.",
  "data": [
    {"test": "Nrf2 qHTS screen for inhibitors: Nrf2 A549 ARE-Fluc Confirmation Assay for Hit Validation; further: nearly all actives have a fitted effect of over 65% in size", "conditions": "A549 ARE-firefly luciferase reporter, luminescence", "text": "Nrf2 is a transcription factor that maintains cellular redox homoestasis and protects cells from xenobiotics. Nrf2 binds to the antioxidant response element (ARE) to induce gene expression of a broad spectrum of genes that encode for antioxidants. […] Finding a small molecule that act as an inhibitor of Nrf2 function would represent a novel therapeutic target that could lead to improvement in survival of patients undergoing chemo- and/or radio- therapy.\nIn collaboration with the Biswal laboratory, a cell based, luminescence assay (BugLite) was developed to detect the Nrf2 activity using the A549 ARE_Fluc cells (AID 493153). This assay was coupled with a fluorescence based (CellTiter Fluor) cytotoxicity assay to identify and exclude toxic compounds. This coupled assay was used to evaluate selected compounds for hit validation. The data herein is the result of the BugLite assay where decrease in luminescence signal = inhibition of Nrf2 activation. Inhibition is the desired outcome for this assay.\nNIH Chemical Genomics Center [NCGC]\nNIH Molecular Libraries Probe Centers Network [MLPCN]\nAssay Submitter (PI): Shyam Biswal, Johns Hopkins University\n[1] Shibata T., et al., Genetic alteration of Keap1 confers constitutive Nrf2 activation and resistance to chemotherapy in gallbladder cancer. Gastroenterology, 2008.\n[2] Sjoblom T., et al., The consensus coding sequences of human breast and colorectal cancers. Science, 2006.\nFive uL of cell suspension was dispensed into 1536-well white TC-treated plate using the Kalypsys dispenser to achieve a density of 5000 cells/well in all columns except column 1. The plates were incubated at 37deg C at 5% CO2 for 2 hours before 23 nL of compounds were added with the Kalypsys pin tool equipped with a 1,536-pin array. The control compounds Budesonide and Staurosporine were added at a concentration of 2mM. Budesonide was also added as a 1:10 titration, starting at 200uM, to achieve the dose-response control signal. The plates were incubated for 18-24 hour at 37deg C, 5% CO2 followed by a 5ul addition of 5% FBS OPTI-MEM growing media in column 1 as negative control. One microliter of 5x CellTiter Fluor (Promega) was added to each well and the assay plates were incubated at 37deg C, 5% CO2 for 30 minutes. The fluorescence signal was read using the PerkinElmer ViewLux plate reader (Ex = 405 nm /Em = 525 nm) for a 3 second exposure. After the signal was taken, 3 uL of 3x BugLite was dispensed into all wells. The plates were then incubated at room temperature for 15 minutes. A second ViewLux read (40 sec exposure) was performed to detect the luminescence signal. Cytotoxicity was assessed through the first fluorescent read while biochemical activity against Nrf2 was measured in the luminescent read. The data was normalized to the positive and negative controls.", "values": [
      {"smiles": "c1ccc2c(c1)[I+]c1ccccc1-2", "Potency": "206 nM (active)"},
      {"smiles": "CC[C@H]1CN2CCc3cc(OC)c(OC)cc3[C@@H]2C[C@@H]1C[C@H]1NCCc2cc(OC)c(OC)cc21", "Potency": "146 nM (active)"},
      {"smiles": "C[C@]12CC[C@H](O)C[C@H]1CC[C@@H]1C2CC[C@]2(C)[C@@H](C3=CC(=O)OC3)[C@@H](O)C[C@]12O", "note": "(stereo not given in full)", "Potency": "1640 nM (active)"},
      {"smiles": "COC1C(O)C(C)OC(OC2CCC3(C=O)C(CCC4C3CCC3(C)C(C5=CC(=O)OC5)CCC43O)C2)C1O", "note": "(stereo not given)", "Potency": "11.6 nM (active)"},
      {"smiles": "CCC(C)(O)C(=O)OC1C(=O)OC2CC3C(C)=CC(=O)C(O)C3(C)C3C4(O)OCC23C1C(C)C4O", "note": "(stereo not given)", "Potency": "580 nM (active)"}
    ]}
  ]
}
